Test results as given in PubChem BioAssay (NCI).
The panel holds about 83,000 compounds, 20% with a hit somewhere; the sample as a whole holds those more often.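 Plates (96-well) were seeded with cells, treated with compound at one concentration, and incubated for 48 hours before percent growth was determined.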 A number with no mark means an inactive call. Activity calls are given as the source filed them. The calls were made as follows: active = growth percent below 10; inactive = the rest.

Tested on: HOP-92 NSCLC
Experiment: NCI-60 one-dose screen, 48 h (100 = growth as untreated, 0 = no growth, -100 = all killed)
Conditions: 10 µM unless noted

Structure (SMILES) | growth
COC(=O)C1=Nc2ccc(F)cc2/C1=C\c1sc(Nc2ccc(O)cc2)nc1O | 42.7%
COc1ccc(OC)c(Nc2nnc(-c3ccc(Cl)cc3)o2)c1 | 100%
O=C(OC[C@@H]1CO1)c1cccc2c(=O)c3ccccc3[nH]c12 | -25.5% (active)
CNC(=O)c1c(NC(=O)c2ccc(C(C)(C)C)cc2)sc2c(CN(C)C)c(O)ccc12 | 19%
C=C1C(=O)O[C@H]2[C@H]1CC/C(COC(=O)c1cc3cc(F)ccc3[nH]1)=C\CC[C@@]1(C)O[C@@H]21 | -84.9% (active)
COc1ccc2[nH]cc(-c3nc(-c4cn(C)c5ccncc45)cs3)c2c1 | 98.2%
Brc1ccc(-c2cnc3nonc3n2)cc1 | 86.9%
CC(C)CN1CC(C(=O)Nc2ccc3c(c2)-c2ccccc2C3)CC1=O (stereo not given) | 58.5% [50 µM]
COc1cc2ncnc(Nc3ccc(F)c(Cl)c3)c2cc1OCC(=O)N1CCN(c2ccc(F)cc2)CC1 | 87.9%
COc1ccc(-c2cn(-c3ccc(Cl)cc3)c(SCC(=O)c3ccc([N+](=O)[O-])cc3)n2)cc1 | 28%
CCN(CC)S(=O)(=O)c1ccc(S(=O)(=O)N2CCC[C@@H](C(=O)N3CCN(C(=O)OC(C)(C)C)CC3)C2)cc1 | 74.9%
O=C(c1ccc(Cl)cc1Cl)N1c2ccccc2Sc2ccccc21 | 71.5%
COc1ccc(C2C3=C(COC3=O)N(CCO)c3cc4c(cc32)OCCO4)cc1OC (stereo not given) | 40.8%
N#C/C(=C\c1ccc(-c2ccc(Cl)cc2)o1)c1ccc(Cl)cc1 | 5.34% (active)
COc1ccc(C2CC(c3ccc(Nc4nc(Nc5ccc(F)cc5)nc(Nc5ccc(F)cc5)n4)cc3)=NN2C(C)=O)cc1 (stereo not given) | -13.6% (active)
CCN(CC)CCOc1nc2c3ccc(Cl)cc3nn2c2ccccc12 | -3.36% (active)
COc1cc2c(cc1O)[C@@]1(C)[C@H](c3ccccc3Br)OC(=O)N1CC2 | 82.8%
CC(C)(C)c1cc(C=Nc2cccc(C(F)(F)F)c2)c(O)c(C(C)(C)C)c1 | 90.9%
CCCCCCNc1nc(NCCCCCC)c2[nH]c(NCCCCCC)nc2n1 | -12.9% (active)
COc1ccc(C2C(C#N)=C(N)Oc3c2sc2c(Br)cccc32)cc1 (stereo not given) | 47%

Structure (SMILES) | growth
CC(/C=C1\SC(=S)N(CC(=O)NC(Cc2c[nH]c3ccccc23)C(=O)O)C1=O)=C\c1ccccc1 (stereo not given) | 106%
CCOC(=O)c1c(NC(=O)c2ccc(OC)cc2)sc2c(CN(C)C)c(O)ccc12 | 25.3%
O=C(CCCCl)NNc1nccc(Nc2ccc(S(=O)(=O)Nc3ccncc3)cc2)n1 | 98.5%
Nc1ncnc2c1c(-c1ccc(Oc3ccccc3)cc1)nn2CC1SSCC1O (stereo not given) | 6.06% (active)
COc1ccc(NC(=O)c2sc3nc(C)c(C(O)c4ccccc4)cc3c2N)cc1 (stereo not given) | 78.9%
COc1cccc(C(=O)OCC(O)C(=O)NC23CC4CC(CC(C4)C2)C3)c1 (stereo not given) | 91.7%
O=C(CBr)CN1C(=O)c2ccccc2C1=O | -10.6% (active)
O=C(NCc1ccccc1O)c1cccc2ccccc12 | -8.54% (active)
CCn1cc(C(=O)NN=C2CCCCCC2)c(=O)c2ccc(C)nc21 | 80.7%
Nc1c(C(=O)Nc2ccccn2)sc2nc3c(cc12)C(O)CCC3 (stereo not given) | 50.9%
COc1ccc(NC(=O)c2ccc(C(=O)Nc3ccc(OC)cc3OC)cc2)c(OC)c1 | -19.3% (active)
O=C(Nc1ncc(Cc2ccccc2Cl)s1)c1cccs1 | 58.6%
COc1ccc2nc3ccccc3c(NCc3ccccc3)c2c1 | -13.4% (active)
Fc1ccc(COc2ccc(Nc3ncnc4sc5c(c34)CCCC5)cc2)cc1 | 88.9%
COc1ccc(C2=Nc3c/c(=C\c4c(O)[nH]c5cc(Cl)ccc45)ccc3=N2)cc1 | 77.9%
N#Cc1c(N2CCOCC2)nc(=S)[nH]c1-c1ccccc1 | -7.41% (active)
O=C1CCC(C(=O)NN(c2ccccc2)c2ccccc2)N1 (stereo not given) | 69.6%
C/C(C=O)=C\c1ccc2c(c1)OCO2 | 104%
COc1cc2c(/C=C3\C(=O)Nc4ccccc43)c(C(=O)O)[nH]c2cc1C | 63.8%
C/C(=N\Nc1nc(C)cs1)c1cc2ccccc2o1 | 87.3%
